Screening data deposited in PubChem by National Center for Advancing Translational Sciences (NCATS).
TDP1 inh: qHTS Assay for Inhibitors of Tyrosyl-DNA Phosphodiesterase (TDP1); Potency, µM (top dose mostly 130 µM), without a hit: top-dose activity change, negative = inhibition, most hits filed as inhibitors; recombinant TDP1, AlphaScreen DNA substrate cleavage; AID 485290, 2010; 0.28% of 350,000 active; note: % is set by controls: 0 for no effect and ±100 for the full control effect; nearly all actives have a fitted effect of over 40% in size
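Enzyme-compound mixtures sat 15 min at room temperature, followed by a 5 min reaction with 15 nM final substrate and 10 min with AlphaScreen beads. Recombinant human Tdp1 was used at 1 nM final.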
Pol eta inh: qHTS for Inhibitors of Polymerase Eta; DNA polymerase eta (Homo sapiens), Q9Y253; recombinant Pol eta, fluorescent DNA replication assay; Potency, µM (series often up to 114 µM), without a hit: at the top dose activity change, negative = inhibition, usual class: inhibitors; 1.2% of 390,000 active; AID 588591, 2011; note: % is set by controls: 0 for no effect and ±100 for the full control effect
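Pol eta (10 nM) was preincubated with compounds for 15 min at room temperature, after which fluorescent replication substrate (50 nM final) was added to start the reaction. Fluorescence was read kinetically at 0 and 10 min.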
POLI inh: qHTS for Inhibitors of Polymerase Iota | DNA polymerase iota (Homo sapiens), Q9UNA4 | Pol iota fluorescent replication assay, 10 min | Potency, µM (top dose mostly 115 µM), inactives show at the highest dose activity, negative = inhibition, most hits filed as inhibitors | 1% of 390,000 active
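Pol iota at 10 nM preincubated 15 min with compounds at room temperature; reaction started with fluorescent substrate, 50 nM final. Fluorescence read kinetically at 0 and 10 min; buffer-only wells as negative control.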
Pol kappa inh: qHTS for Inhibitors of Polymerase Kappa; Potency, µM (top dose mostly 107 µM), inactives show at the highest dose activity, negative = inhibition, actives largely listed as inhibitors; AID 588579, 2011; DNA polymerase kappa (Homo sapiens), Q9UBT6; purified Pol kappa, fluorescent DNA synthesis assay, 10 min; 0.53% of 400,000 active; note: % is set by controls: 0 for no effect and ±100 for the full control effect
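10 nM Pol kappa was preincubated with compounds for 15 min at room temperature. Reaction started with 50 nM (final) substrate. Fluorescence read kinetically at 0 and 10 min.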
POLB inh: qHTS Assay for Inhibitors of DNA Polymerase Beta; P06746; Pol beta primer extension/strand displacement, fluorescence kinetic; Potency, µM (series often up to 114 µM), inactives show top-dose activity change, negative = inhibition, actives largely listed as inhibitors; 1.3% of 340,000 active; AID 485314, 2010; note: % is set by controls: 0 for no effect and ±100 for the full control effect
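Preincubation: enzyme (10 nM) with compound, 15 min, RT. Reaction: substrate added to 50 nM final. Reads: 0 and 10 min. Analysis: normalized, Hill fit.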
FEN1 inhibitor: qHTS Assay for the Inhibitors of Human Flap endonuclease 1 (FEN1); 0.35% of 390,000 active; Potency, µM (titrated, usually from 114 µM), inactives show top-dose activity change, negative = inhibition, most hits filed as inhibitors; Recombinant FEN1 flap cleavage, fluorescence, 15 min; AID 588795, 2011; P39748; note: % is set by controls: 0 for no effect and ±100 for the full control effect; nearly all actives have a fitted effect of over 65% in size
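Quantitative HTS format: each compound was titrated, incubated with 10 nM nuclease for 15 min at room temperature, then challenged with flap substrate at 50 nM final. Signal change over 15 min gave concentration–effect curves.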
* hit, by the source's call; i = inactive; u = inconclusive; x = not tested or not shown; [ ] = dose if it differs, or a comment. An excerpt weighted towards active compounds, which were near 2.4% of everything screened. Calls come from the whole dose curve; as a rule, active = well fitted curve in the direction sought with a large enough effect; inconclusive = small, poorly fitted or top-dose-only effect, or another doubt; inactive = no such curve, though single readings can be large; an effect the other way counts as inactive or inconclusive. Potency is the fitted concentration of half-maximal effect.

SMILES | TDP1 inh | Pol eta inh | POLI inh | Pol kappa inh | POLB inh | FEN1 inhibitor
C=CS(=O)(=O)c1ccc(Oc2ccc(S(=O)(=O)C=C)cc2)cc1 | 2% | u | 10µM* | -3% | 16% | -11%
O=C(N/N=C/c1ccco1)C1CC1 | 1% | -9% | 18% | -17% | 14% | 0%
CN(C[C@H](Cc1ccccc1)N(C[C@H](CC1CCCCC1)N(CCc1ccccc1)N=O)N=O)N=O | 3% | -12% | 89µM* | u | 11% | 4%
O=C(Nc1cccc(-c2nc3cccnc3s2)c1)C1c2ccccc2Oc2ccccc21 | u | 8.9µM* | -74% | -6% | -15% | -13%
CS(=O)(=O)c1ccc(S(=O)CC(=O)OCc2ccccc2)c([N+](=O)[O-])c1 (stereo unspecified) | 5% | -4% | 20µM* | -5% | 6% | -18%
C(=C\c1cccc2ccccc12)/c1nnc(-c2cccs2)o1 | x | -7% | -20% | -11% | 0% | -6%
CN1/C(=C/c2cccc[n+]2C)Sc2ccccc21 | x | 2% | u | -8% | 32µM* | 45µM*
CCCCn1cc(S(=O)(=O)c2ccc(CC)cc2)c(=O)c2cc(F)c(N3CCOCC3)cc21 | -4% | -14% | 5% | -5% | 14% | -14%
COc1ccc(/C=C2/SC(=S)N(NS(=O)(=O)c3ccc(C)cc3)C2=O)cc1 | 9%[0.0935 µM] | 79µM* | u | -15% | u | u
O=C(O)Cn1cc(/C=C/[N+](=O)[O-])c2ccccc21 | -3% | 45µM* | 28µM* | -21% | 6% | 4%
O=C(N/N=C/c1ccccc1C(=O)O)c1ccc(COc2cccc3cccnc23)cc1 | 0% | 40µM* | u | u | u | -14%
Cn1nnnc1Sc1ncnc2scc(-c3ccccc3)c12 | 5% | u | u | -12% | 28µM* | 3%
Cc1ccc(/C=c2/sc3n(c2=O)CCCN=3)o1 | -12% | -13% | -7% | -14% | u | 0%
CCCN(c1ccc(C(C)C)cc1)S(=O)(=O)c1ccc2c(c1)oc(=O)n2CC(=O)OCC | -8% | -20% | 13% | -11% | 22% | -19%
COc1ccc(CCNC(=O)CCc2nc3sc4c(c3c(=O)[nH]2)CCCC4)cc1 | -6% | u | u | -27% | 35µM* | -14%
CCCCC(=O)OCC(=O)C1(O)Cc2c(O)c3c(c(O)c2C(OC2CC(NC(=O)C(F)(F)F)C(O)C(C)O2)C1)C(=O)c1c(OC)cccc1C3=O (stereo unspecified) | x | -22% | u | u | x | -32%
O=[N+]([O-])c1cc(-c2ccc(/C=N\n3cnnc3)o2)cc([N+](=O)[O-])c1 | x | u | 22µM* | u | 56µM* | -7%
COc1ccc(S(=O)(=O)N2CCc3ccccc32)cc1C(=O)Nc1ccc(C(N)=O)cc1 | -12% | -12% | 89µM* | -10% | x | 8%
COc1cccc(NC(=O)CSc2nnc(-c3ccco3)c(-c3ccco3)n2)c1 | x | 20µM* | u | 50µM* | u | u
Cc1ccc(NC(=O)Nc2nc3ccc(S(C)(=O)=O)cc3s2)cc1 | -6% | 79µM* | 23% | -3% | x | -2%
COc1ccc(Cn2c(=O)c3cccnc3n(Cc3cccc(OC)c3)c2=O)cc1 | -7% | -4% | 8% | -24% | 10% | -14%
COc1cc(C2NC(=O)NC(c3ccccc3)=C2C(C)=O)cc(Cl)c1OCC(=O)O (stereo unspecified) | 11% | 28µM* | 37% | -20% | 1% | 6%
Cc1ccc(S(=O)(=O)NCc2nc(-c3cccc(C)c3)no2)cc1 | 4% | -21% | -11% | -20% | 9% | -1%
CC(NS(=O)(=O)c1ccc(Cl)cc1)C(=O)NCc1ccco1 (stereo unspecified) | u | -9% | 71µM* | -39% | u | -1%
Cc1cccc(NC(=O)CSc2nc(-c3ccco3)nc3cc(=O)[nH]n23)c1 | 45µM* | u | u | -6% | u | -16%
SMILES | TDP1 inh | Pol eta inh | POLI inh | Pol kappa inh | POLB inh | FEN1 inhibitor
Cc1cccc(-c2nc(N3CCN(c4ccc(F)cc4)CC3)c3ccccc3n2)c1 | 2%[12.3 µM] | u | 23% | 6% | -27% | -7%
Cc1ccc2[nH]c(CSc3nnc(NC(=O)COc4ccccc4F)s3)cc(=O)c2c1 | -5% | -1% | -15% | -6%[60.1 µM] | -7% | -11%
CCc1ccc(NC(=O)CS(=O)CC(=O)Nc2ccc(N3CCOCC3)cc2)cc1 (stereo unspecified) | 50µM* | u | u | -11% | 22µM* | -1%
CSc1nsc(/C=C/Nc2ccc(O)cc2C)c1C#N | 11% | -17% | 25µM* | -28% | 0% | u
CC1=C(C(=O)O)N2C(=O)C(NC(=O)c3ccn(C)n3)C2SC1 (stereo unspecified) | -3% | -17% | -2% | -14% | u | -1%
COc1ccc(C(=O)Nc2ccc(-n3nncc3-c3ccc(OC)c(OC)c3)cc2)cc1 | 8% | -5% | u | -21%[60.1 µM] | 1% | -11%
CC(C)(C)OC(=O)NCc1nnc(-c2nc3ccccc3[nH]2)o1 | -5% | x | x | x | x | x
Cc1ccccc1NS(=O)(=O)c1ccc2[nH]cc(C(=O)N(C)Cc3ccco3)c(=O)c2c1 | x | 8.9µM* | u | u | 20µM* | -2%
CCc1ccc(-c2n[nH]nc2C2=CC(=O)C[C@H](c3ccc(F)cc3)C2)cc1 | x | -8% | x | x | x | x
COc1ccc(/C=C2\SC(=O)N(CCc3nnc(N)s3)C2=O)cc1 | x | 45µM* | 20µM* | u | u | 2%
O=S(=O)(c1ccc2c(Cl)cccc2c1)N1CCN(c2nc(-c3cccs3)nc3ccccc23)CC1 | 1% | x | -5% | 5% | x | -8%
O=C(Cn1c(O)c(/C=C2\C=Nc3ccc(Br)cc32)sc1=O)N1CCCC1 | 8% | -16% | u | -16% | -3% | -14%
COc1ccc(-n2nc(C(=O)NCC(=O)NC(C)C)c3ccccc3c2=O)cc1Cl | x | -3% | u | -14% | 59% | 13%
CCc1ccc(-n2c(C)nnc2SCc2nc(-c3ccc(OC)cc3)no2)cc1 | 4% | -24% | 14% | u | -4% | 10%
Cc1[nH]n(-c2ccccc2)c(=O)c1C=Nc1ccc(S(=O)(=O)N=C(N)N)cc1 | 1% | u | 50µM* | 6% | 21% | 6%
Cc1cc(NC(=O)/C(C#N)=C/c2ccc(-c3cccc(C(F)(F)F)c3)o2)n(-c2ccccc2)n1 | 3% | -19% | 12% | -26% | 2% | -14%
Cc1cccc(S(=O)(=O)c2cn(Cc3ccccc3)c3cc(N4CCCCC4)c(F)cc3c2=O)c1 | 4% | -13% | 12% | 1% | 7% | -2%
COc1ccc(NC(=O)CCS(=O)(=O)c2ccc(OC)cc2)cc1 | 8% | -13% | 5% | -4% | 2% | 11%
